In PubChem BioAssay AID602383 (National Center for Advancing Translational Sciences (NCATS), 2012):
Activity calls are given as the source filed them. The call rests on the fitted dose curve; in most records, active means well fitted curve in the direction sought with a large enough effect; inactive means no such curve, though single readings can be large or run the other way.

Molecular target: Pyruvate kinase PKM (Homo sapiens) (UniProt P14618)
Assay: qHTS for Activators of Human Muscle Isoform 2 Pyruvate Kinase: Muscle Isoform 1 Assay
Settings: purified hPK-M1, ATP generation, Kinase-Glo luminescence, 1 h; series mostly up to 58.2 µM
Method: Human pyruvate kinase muscle isoform 1 (hPK-M1) enzyme was supplied as a highly purified (>95% pure) preparation from Harvard Medical School and assayed for its ability to generate ATP from ADP using phosphoenolpyruvate (PEP) as a substrate. ATP generation was detected in a coupled reaction by luciferase-mediated luminescence, an ATP-dependent process. Pyruvate kinase substrates, PEP and ADP, were present in the assay at Km and approximately 10-fold below Km respectively. The enzyme was assayed at an intermediate level of activity to screen for both inhibitors and activators. NIH Chemical Genomics Center [NCGC] NIH Molecular Libraries Probe Centers Network [MLPCN] MLPCN Grant: MH085679 Assay Submitter (PI): Matthew G. Vander Heiden, Harvard Medical School
Three uL of substrate mix (at r.t.) in assay buffer (50 mM Imidazole pH7.2, 50 mM KCl, 7 mM MgCl2, 0.01% Tween 20, 0.05% BSA) was dispensed into white solid bottom 1,536 well microtiter plates so that the final concentrations of substrates in the assay were 0.1 mM ADP and 0.5 mM PEP. 23 nL of compound were delivered by a pin tool and 1 uL of enzyme mix (final concentration of 1 nM) in assay buffer (4 degree Celsius) was added. Plates were incubated at room temperature for 1 hour. Two uL of detection mix (Kinase-Glo, Promega; at 4 degree Celsius protected from light) was added and luminescence read by a ViewLux (Perkin Elmer) at 1 second exposure/plate. Data were normalized to the uninhibited (row 31). Additionally, a no enzyme and 5-fold enzyme control was dispensed in row 32, split equally between the two conditions.

Sequence of Pyruvate kinase PKM (Homo sapiens) (P14618 whole entry, looked up, canonical isoform): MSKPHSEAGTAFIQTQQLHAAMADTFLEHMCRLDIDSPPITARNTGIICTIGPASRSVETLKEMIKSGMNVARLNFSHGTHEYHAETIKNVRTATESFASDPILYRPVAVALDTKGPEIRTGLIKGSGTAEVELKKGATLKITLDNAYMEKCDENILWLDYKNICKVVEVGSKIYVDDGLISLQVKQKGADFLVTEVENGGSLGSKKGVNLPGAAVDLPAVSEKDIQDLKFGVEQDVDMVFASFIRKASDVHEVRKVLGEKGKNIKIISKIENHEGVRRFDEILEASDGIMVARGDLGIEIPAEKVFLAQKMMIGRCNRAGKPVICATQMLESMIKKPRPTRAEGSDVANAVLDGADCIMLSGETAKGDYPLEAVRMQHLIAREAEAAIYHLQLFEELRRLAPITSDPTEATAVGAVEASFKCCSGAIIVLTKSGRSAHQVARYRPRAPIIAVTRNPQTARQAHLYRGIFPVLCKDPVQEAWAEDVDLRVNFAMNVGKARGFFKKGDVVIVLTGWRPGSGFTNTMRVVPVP

outcome, inactive:
COc1cccc(Cn2ncc3c4sc(S(C)=O)cc4n(C)c3c2=O)c1 (stereo unspecified)
Cc1cc2c(s1)c1cnn(Cc3cc(F)c(F)cc3F)c(=O)c1n2C
Cc1cc2c(s1)c1cnn(Cc3c(Cl)ccc(C)c3F)c(=O)c1n2C
Cc1cc2c(s1)c1cnn(Cc3cc(F)ccc3F)c(=O)c1n2C
Cn1c2cc(S(C)=O)sc2c2cnn(Cc3cccc(N)c3)c(=O)c21 (stereo unspecified)
Cc1cc2c(s1)c1cnn(Cc3ccc(F)cc3F)c(=O)c1n2C
